In PubChem BioAssay (EPA / NIEHS) one finds outcome and AC50 data, which are given here for eleven compounds.

Inconclusive results are not listed. Activity calls are given as the source filed them. The calls were made as follows, unless noted: active = hit-call score of the fitted dose curve at least 0.9, where 1 is the maximum; inactive = score below 0.9.

Assay [1] deals with Oxysterols receptor LXR-alpha (Homo sapiens) (UniProt Q13133). Kind of assay: ATG_LXRa_TRANS: Attagene TRANS-FACTORIAL HepG2 Assay for human Liver X Receptor alpha (LXRa) (AID 2282980; active = hit-call score of the fitted dose curve at least 0.9, where 1 is the maximum). As to conditions: HepG2 Attagene TRANS reporter, LXRa transactivation. The essentials:
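HepG2 cells transiently transfected with GAL4-UAS reporter units for chimeric NR-Gal4 proteins, exposed to chemicals for 24 h. Reporter mRNA quantified by RT-PCR and capillary electrophoresis; gain of signal fitted relative to DMSO.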

Assay [2] concerns the target Hepatocyte nuclear factor 4-alpha (Homo sapiens) (UniProt P41235). Kind of assay: ATG_HNF4a_TRANS: Attagene TRANS-FACTORIAL HepG2 Assay for human Hepatocyte Nuclear Factor 4 alpha (HNF4a) (AID 2282982; active = hit-call score of the fitted dose curve at least 0.9, where 1 is the maximum). As to conditions: HepG2 HNF4a transactivation reporter, mRNA readout. Put shortly: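 In this trans-factorial format, a chimeric HNF4a-GAL4 fusion drives a GAL4-UAS reporter in transfected HepG2 liver cells. After 24 h treatment, reporter mRNA induction is measured by RT-PCR with capillary electrophoresis, relative to DMSO.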

The nature of assay [3]: ATG_M_06_TRANS: Attagene TRANS-FACTORIAL HepG2 Assay for M06 Transcription Factor (Internal Marker) (AID 2282983; active = hit-call score of the fitted dose curve at least 0.9, where 1 is the maximum). The conditions noted are these: HepG2 Attagene TRANS M06 internal marker reporter. Put shortly:
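mRNA levels of a reporter transcript, quantified as FAM fluorescence on capillary electrophoresis, served as readout. HepG2 cells expressing exogenous GAL4-chimera reporter constructs were exposed for 24 h. Gain of signal over DMSO was evaluated.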

Assay [4] deals with Nuclear receptor subfamily 4 group A member 2 (Homo sapiens) (UniProt P43354). Kind of assay: ATG_NURR1_TRANS: Attagene TRANS-FACTORIAL HepG2 Assay for human Nuclear Receptor Related Protein 1 (NURR1) (AID 2282985; active = hit-call score of the fitted dose curve at least 0.9, where 1 is the maximum). As to conditions: HepG2 Attagene TRANS reporter, mRNA readout. The essentials: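 Chimeric NR-Gal4 fusion activity measured in HepG2 after 24 h treatment. Reporter transcripts detected by RT-PCR and capillary electrophoresis fluorescence; positive-direction curve fitting against DMSO.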

Assay [5] deals with Transcriptional activator Myb (Homo sapiens) (UniProt P10242). Kind of assay: ATG_Myb_CIS: Attagene CIS-FACTORIAL HepG2 Assay for human Myeloblastosis (Myb) Proto-Oncogene Transcription Factor (AID 2282986). As to conditions: HepG2 Attagene CIS-FACTORIAL Myb reporter transcription; actives raise or lower the signal. The essentials: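 Transiently transfected HepG2 cells, treated 24 h. Reporter mRNA quantified by RT-PCR/capillary electrophoresis; bidirectional fit relative to DMSO.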

Assay [6] concerns the target Nuclear respiratory factor 1 (Homo sapiens) (UniProt Q16656). Kind of assay: ATG_NRF1_CIS: Attagene CIS-FACTORIAL HepG2 Assay for human Nuclear Respiratory Factor 1 (NRF1) Orphan Gene (AID 2282987). As to conditions: HepG2 NRF1 cis-element reporter, Attagene multiplex; actives raise or lower the signal. The essentials:
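Cells (HepG2, transient MRTU transfection) are exposed to compound for 24 h, then RNA isolated and reporter mRNA amplified and fluorescently labelled. Fragments are separated by capillary electrophoresis; signal change is fitted bidirectionally relative to DMSO.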

Assay [7] in a line: ATG_NFI_CIS: Attagene CIS-FACTORIAL HepG2 Assay for human Nuclear Factor I (NFI) (AID 2282989). The conditions noted are these: HepG2 cis-regulatory reporter, NFI response element transcription; actives raise or lower the signal. The essentials: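 Transfected HepG2 liver cells, exposed 24 h, supplied total RNA for oligo(dT) reverse transcription and reporter-specific PCR. Labelled, HpaI-cut fragments were sized by capillary electrophoresis; DMSO set the baseline for bidirectional fitting.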

Assay [8] has as its target Myc proto-oncogene protein (Homo sapiens) (UniProt P01106). Kind of assay: ATG_Myc_CIS: Attagene CIS-FACTORIAL HepG2 Assay for human Myelocytomatosis (Myc) Proto-Oncogene Transcription Factor (AID 2282990). The conditions noted are these: HepG2, Attagene cis-reporter transcription factor activity; actives raise or lower the signal. Put shortly:
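HepG2 cells transiently transfected with multiple cis-promoter-driven reporter transcription units, so endogenous TF activity is read. After 24 h compound exposure, reporter mRNA was quantified by RT-PCR, 6-FAM labelling, HpaI digestion and capillary electrophoresis; bidirectional fit versus DMSO.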

The nature of assay [9]: ATG_NRF2_ARE_CIS: Attagene CIS-FACTORIAL HepG2 Assay for human Nuclear Factor Erythroid 2 Related Factor 2 (NFR2) response to Antioxidant Response Elements (ARE) (AID 2282992). As to conditions: HepG2 Attagene ARE/NRF2 reporter, transcription factor activity; actives raise or lower the signal. Put shortly:
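Using transiently transfected HepG2 cells exposed for 24 h, reporter mRNA levels were determined by RT-PCR with fluorescent primer extension and capillary electrophoresis, analysed for gain or loss of signal against DMSO.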

Assay [10] can be described thus: ATG_Oct_MLP_CIS: Attagene CIS-FACTORIAL HepG2 Assay for human Octamer-Binding Transcription Factor (Oct) (AID 2282993). As to conditions: HepG2 Attagene cis-factorial Oct reporter, mRNA; actives raise or lower the signal. Put shortly:
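Using HepG2 cells bearing transfected cis-reporter constructs, mRNA induction was read after 24 h by fluorescent RT-PCR and capillary electrophoresis, with DMSO defining baseline for gain- or loss-of-signal fits.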

The target of assay [11] is Cellular tumor antigen p53 (Homo sapiens) (UniProt P04637). Briefly: ATG_p53_CIS: Attagene CIS-FACTORIAL HepG2 Assay for human p53 Transcription Factor (AID 2282994). As to conditions: HepG2 p53 cis-element reporter, Attagene mRNA; actives raise or lower the signal. Put shortly:
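In HepG2 cells, reporter transcription units under cis-regulatory promoters were transiently introduced. Following 24 h treatment, RNA was processed to labelled, digested cDNA fragments read by capillary electrophoresis; fitting was bidirectional versus DMSO.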

The target of assay [12] is Bile acid receptor (Homo sapiens) (UniProt Q96RI1). Briefly: ATG_FXR_TRANS: Attagene TRANS-FACTORIAL HepG2 Assay for Farnesoid X Receptor (FXR) (AID 2282979; active = hit-call score of the fitted dose curve at least 0.9, where 1 is the maximum;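 also: hits raise reporter mRNA above DMSO so AC50 marks FXR activation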). The conditions noted are these: HepG2 Attagene TRANS FXR-GAL4 reporter transcription. The essentials:
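HepG2 cells were transiently transfected with GAL4-UAS reporters driven by chimeric NR-Gal4 proteins and dosed for 24 h. Reporter mRNA was quantified by RT-PCR, fluorescent labelling, HpaI digestion and capillary electrophoresis, with gain of signal scored versus DMSO.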

The nature of assay [13]: ATG_M_32_TRANS: Attagene TRANS-FACTORIAL HepG2 Assay for M32 Transcription Factor (Internal Marker) (AID 2282984; active = hit-call score of the fitted dose curve at least 0.9, where 1 is the maximum;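 also: transcript level of a background control reporter unit measured by RT-PCR and capillary electrophoresis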). As to conditions: HepG2 Attagene TRANS M32 internal marker reporter. Put shortly: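 After 24 h dosing of transfected HepG2 cells, total RNA was reverse-transcribed, reporter sequences PCR-amplified, 6-FAM labelled by primer extension and HpaI-digested before capillary electrophoresis. Signal increase over DMSO was fitted.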

Assay [14] is described as follows: ATG_NF_kB_CIS: Attagene CIS-FACTORIAL HepG2 Assay for human Nuclear Factor Kappa B (NF-kB) (AID 2282991). As to conditions: HepG2 Attagene cis-factorial NF-kB reporter mRNA; actives raise or lower the signal. The essentials:
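Measures mRNA induction of an NF-kB-responsive cis-element reporter in HepG2 cells transfected with multiple reporter units, sampled 24 h post-dosing; quantified by fluorescence after RT-PCR and capillary electrophoresis, fitted for activation or inhibition against DMSO.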

The target in assay [15] is Oxysterols receptor LXR-beta (Homo sapiens) (UniProt P55055). Kind of assay: ATG_LXRb_TRANS: Attagene TRANS-FACTORIAL HepG2 Assay for human Liver X Receptor beta (LXRb) (AID 2282981; active = hit-call score of the fitted dose curve at least 0.9, where 1 is the maximum). As to conditions: HepG2 Attagene TRANS GAL4-LXRb reporter, mRNA. Put shortly:
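Measures induction of a Gal4-driven reporter transcript in HepG2 cells expressing an exogenous LXRb-Gal4 fusion. Cells are exposed to compound for 24 h before RNA isolation and RT-PCR with capillary electrophoresis detection.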

Assay [16] can be described thus: BSK_3C_TissueFactor: BioMAP Diversity Plus: 3C Assay for Tissue Factor Biomarker Activity (AID 2282997). As to conditions: BioMAP 3C HUVEC, tissue factor biomarker readout; actives raise or lower the signal. The essentials:
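Tissue Factor measured by ELISA, 24 h after treatment of primary HUVEC in the BioMAP 3C setting.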

A short description of assay [17]: BSK_3C_uPAR: BioMAP Diversity Plus: 3C Assay for Urokinase-type plasminogen activator receptor (uPAR) Biomarker Activity (AID 2282998). The conditions noted are these: BioMAP 3C HUVEC, uPAR biomarker ELISA; actives raise or lower the signal. Put shortly:
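In this endothelial cell-based assay, human umbilical vein primary cells were treated with chemicals and harvested at 24 h. uPAR was quantified using ELISA, with gains or losses fitted relative to DMSO controls.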

Nuclear respiratory factor 1 (Homo sapiens), sequence (Q16656 whole entry, looked up, the tested form may be a part): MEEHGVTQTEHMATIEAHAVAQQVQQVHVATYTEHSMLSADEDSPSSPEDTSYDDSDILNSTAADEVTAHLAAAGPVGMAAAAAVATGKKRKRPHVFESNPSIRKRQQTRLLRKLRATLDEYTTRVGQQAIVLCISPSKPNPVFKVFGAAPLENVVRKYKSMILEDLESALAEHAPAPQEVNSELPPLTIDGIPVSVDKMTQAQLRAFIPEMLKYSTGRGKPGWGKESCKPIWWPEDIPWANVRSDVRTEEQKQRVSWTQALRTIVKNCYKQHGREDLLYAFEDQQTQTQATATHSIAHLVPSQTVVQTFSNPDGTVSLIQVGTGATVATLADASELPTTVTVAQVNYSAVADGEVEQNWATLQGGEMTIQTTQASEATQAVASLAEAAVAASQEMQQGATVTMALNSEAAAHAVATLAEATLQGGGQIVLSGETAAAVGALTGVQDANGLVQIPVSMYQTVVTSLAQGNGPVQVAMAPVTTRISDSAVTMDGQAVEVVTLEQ
Hepatocyte nuclear factor 4-alpha (Homo sapiens), sequence (P41235 whole entry, looked up, the tested form may be a part): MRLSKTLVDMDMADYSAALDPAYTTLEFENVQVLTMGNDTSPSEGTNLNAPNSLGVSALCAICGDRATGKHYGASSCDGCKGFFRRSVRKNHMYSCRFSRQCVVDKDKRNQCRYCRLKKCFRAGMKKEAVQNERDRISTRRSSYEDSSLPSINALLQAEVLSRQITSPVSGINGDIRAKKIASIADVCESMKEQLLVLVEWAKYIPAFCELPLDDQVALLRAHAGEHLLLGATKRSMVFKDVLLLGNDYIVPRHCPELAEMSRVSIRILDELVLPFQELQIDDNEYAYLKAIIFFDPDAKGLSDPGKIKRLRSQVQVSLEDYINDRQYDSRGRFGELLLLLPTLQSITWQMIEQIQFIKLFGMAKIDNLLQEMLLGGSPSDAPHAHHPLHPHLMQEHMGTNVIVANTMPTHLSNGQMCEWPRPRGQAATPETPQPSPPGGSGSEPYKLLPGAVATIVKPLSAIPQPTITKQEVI
Cellular tumor antigen p53 (Homo sapiens), sequence (P04637 whole entry, looked up, the tested form may be a part): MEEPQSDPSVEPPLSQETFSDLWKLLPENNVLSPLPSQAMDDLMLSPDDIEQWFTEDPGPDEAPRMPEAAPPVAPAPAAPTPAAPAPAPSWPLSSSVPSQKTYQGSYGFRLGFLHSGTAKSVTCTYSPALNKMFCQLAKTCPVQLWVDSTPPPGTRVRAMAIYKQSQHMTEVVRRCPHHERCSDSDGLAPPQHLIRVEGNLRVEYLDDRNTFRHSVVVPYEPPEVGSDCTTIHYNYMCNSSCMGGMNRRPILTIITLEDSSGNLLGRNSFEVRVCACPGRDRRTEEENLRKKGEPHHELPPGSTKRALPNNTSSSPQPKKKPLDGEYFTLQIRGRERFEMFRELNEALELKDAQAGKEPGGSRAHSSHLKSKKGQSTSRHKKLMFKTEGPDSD
Transcriptional activator Myb (Homo sapiens), sequence (P10242 whole entry, looked up): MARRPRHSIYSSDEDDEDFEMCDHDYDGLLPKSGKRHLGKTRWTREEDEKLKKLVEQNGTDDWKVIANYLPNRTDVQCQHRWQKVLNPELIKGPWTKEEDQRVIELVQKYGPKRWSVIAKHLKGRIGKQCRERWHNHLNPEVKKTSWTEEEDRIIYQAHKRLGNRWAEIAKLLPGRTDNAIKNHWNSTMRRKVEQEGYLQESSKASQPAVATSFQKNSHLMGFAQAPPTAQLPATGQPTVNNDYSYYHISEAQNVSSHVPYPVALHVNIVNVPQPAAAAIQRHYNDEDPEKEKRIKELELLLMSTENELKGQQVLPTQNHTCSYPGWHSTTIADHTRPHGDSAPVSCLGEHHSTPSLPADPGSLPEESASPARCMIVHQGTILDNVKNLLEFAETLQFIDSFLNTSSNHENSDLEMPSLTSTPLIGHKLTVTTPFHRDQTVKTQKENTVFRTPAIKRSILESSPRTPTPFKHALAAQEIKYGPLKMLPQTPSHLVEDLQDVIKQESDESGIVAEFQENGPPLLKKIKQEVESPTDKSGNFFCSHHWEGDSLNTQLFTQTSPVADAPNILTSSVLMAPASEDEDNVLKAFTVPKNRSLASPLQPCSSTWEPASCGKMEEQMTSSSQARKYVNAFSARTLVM
Nuclear receptor subfamily 4 group A member 2 (Homo sapiens), sequence (P43354 whole entry, looked up, the tested form may be a part): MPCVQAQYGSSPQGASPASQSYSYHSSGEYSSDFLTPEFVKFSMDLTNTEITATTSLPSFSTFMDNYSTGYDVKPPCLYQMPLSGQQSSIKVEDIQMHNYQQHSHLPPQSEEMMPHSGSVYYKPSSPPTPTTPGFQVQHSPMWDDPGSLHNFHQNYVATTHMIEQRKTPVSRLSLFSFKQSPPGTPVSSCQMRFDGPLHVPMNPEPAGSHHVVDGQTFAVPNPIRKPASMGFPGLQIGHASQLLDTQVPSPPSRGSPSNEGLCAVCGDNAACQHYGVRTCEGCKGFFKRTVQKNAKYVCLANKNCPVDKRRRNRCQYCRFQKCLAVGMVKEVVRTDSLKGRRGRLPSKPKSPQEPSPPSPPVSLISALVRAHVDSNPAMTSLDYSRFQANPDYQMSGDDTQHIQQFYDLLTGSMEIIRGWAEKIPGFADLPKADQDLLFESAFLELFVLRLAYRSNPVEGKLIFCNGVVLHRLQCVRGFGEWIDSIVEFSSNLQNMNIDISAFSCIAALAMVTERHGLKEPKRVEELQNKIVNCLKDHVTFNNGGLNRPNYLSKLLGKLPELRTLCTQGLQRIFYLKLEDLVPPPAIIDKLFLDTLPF
Oxysterols receptor LXR-beta (Homo sapiens), sequence (P55055 whole entry, looked up, the tested form may be a part): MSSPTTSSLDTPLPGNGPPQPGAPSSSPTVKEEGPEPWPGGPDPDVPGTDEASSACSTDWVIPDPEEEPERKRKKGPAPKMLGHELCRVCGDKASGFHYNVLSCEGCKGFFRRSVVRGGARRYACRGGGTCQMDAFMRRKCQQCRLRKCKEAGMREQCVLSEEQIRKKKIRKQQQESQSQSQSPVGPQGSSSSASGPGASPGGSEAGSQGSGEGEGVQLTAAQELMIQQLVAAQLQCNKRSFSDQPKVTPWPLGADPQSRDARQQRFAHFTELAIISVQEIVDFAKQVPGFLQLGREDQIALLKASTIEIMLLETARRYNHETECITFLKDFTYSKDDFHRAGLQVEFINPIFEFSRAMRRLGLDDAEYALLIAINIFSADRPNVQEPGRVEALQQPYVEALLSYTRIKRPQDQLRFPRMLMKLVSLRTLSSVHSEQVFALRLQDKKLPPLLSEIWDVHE
Myc proto-oncogene protein (Homo sapiens), sequence (P01106 whole entry, looked up): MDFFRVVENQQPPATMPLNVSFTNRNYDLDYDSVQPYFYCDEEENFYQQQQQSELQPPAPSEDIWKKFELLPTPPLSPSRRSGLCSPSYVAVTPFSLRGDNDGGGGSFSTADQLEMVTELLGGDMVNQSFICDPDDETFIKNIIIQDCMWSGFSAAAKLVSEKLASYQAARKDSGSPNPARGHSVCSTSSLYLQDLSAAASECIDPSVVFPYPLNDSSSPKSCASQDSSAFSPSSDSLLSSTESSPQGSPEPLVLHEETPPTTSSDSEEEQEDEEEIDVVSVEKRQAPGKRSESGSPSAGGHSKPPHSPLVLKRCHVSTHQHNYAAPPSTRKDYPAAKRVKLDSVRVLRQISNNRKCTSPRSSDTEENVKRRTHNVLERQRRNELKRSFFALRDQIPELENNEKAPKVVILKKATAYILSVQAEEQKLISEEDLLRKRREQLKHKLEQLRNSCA
Oxysterols receptor LXR-alpha (Homo sapiens), sequence (Q13133 whole entry, looked up, the tested form may be a part): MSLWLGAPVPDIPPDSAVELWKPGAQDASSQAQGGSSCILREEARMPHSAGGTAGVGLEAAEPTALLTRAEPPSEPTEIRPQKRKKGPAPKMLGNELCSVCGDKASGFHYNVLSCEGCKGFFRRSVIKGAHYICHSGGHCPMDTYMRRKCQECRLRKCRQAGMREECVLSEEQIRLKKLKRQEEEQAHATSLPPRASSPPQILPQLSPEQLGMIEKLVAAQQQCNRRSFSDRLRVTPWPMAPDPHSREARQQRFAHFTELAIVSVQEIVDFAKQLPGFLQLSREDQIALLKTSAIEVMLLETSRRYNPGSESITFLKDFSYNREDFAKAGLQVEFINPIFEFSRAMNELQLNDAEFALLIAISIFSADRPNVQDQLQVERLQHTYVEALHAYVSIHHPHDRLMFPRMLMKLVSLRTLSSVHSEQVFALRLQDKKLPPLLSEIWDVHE
Bile acid receptor (Homo sapiens), sequence (Q96RI1 whole entry, looked up, the tested form may be a part): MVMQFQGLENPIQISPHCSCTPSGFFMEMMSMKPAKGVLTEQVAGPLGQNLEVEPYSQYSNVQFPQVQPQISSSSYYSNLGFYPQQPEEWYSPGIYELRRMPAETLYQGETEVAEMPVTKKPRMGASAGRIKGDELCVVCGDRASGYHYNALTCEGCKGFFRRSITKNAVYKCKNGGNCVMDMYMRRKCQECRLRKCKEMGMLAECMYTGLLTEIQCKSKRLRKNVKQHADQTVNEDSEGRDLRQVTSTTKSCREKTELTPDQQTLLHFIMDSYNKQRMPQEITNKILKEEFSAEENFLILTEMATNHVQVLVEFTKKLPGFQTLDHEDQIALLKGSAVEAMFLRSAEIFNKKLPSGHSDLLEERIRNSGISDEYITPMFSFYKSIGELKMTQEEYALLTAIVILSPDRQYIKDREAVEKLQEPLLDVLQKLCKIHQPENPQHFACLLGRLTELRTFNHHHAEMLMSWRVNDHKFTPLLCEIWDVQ

For the compound `N#Cc1ccc(C2CCCc3cncn32)cc1` (stereo not given), the result in assay [1], in [2], in assay [3], in [4], in assay [5] and in [6] was inactive. Besides, the compound was classed as inactive in assay [7], in [8], in [9], in assay [10] and in [11].

Regarding `Cc1ccccc1CCO`, the result in assay [12], in [2], in [13], in assay [5], in [6] and in assay [7] was inactive. The compound was classed as inactive in [8], in assay [14], in [9], in assay [10] and in assay [11].

`CCCCNS(=O)(=O)c1ccc(C)cc1`: the compound was classed as inactive in assay [1], in [15], in [3], in assay [4], in [5] and in assay [6]. Moreover, the compound was classed as inactive in [7], in assay [8], in assay [9], in assay [10] and in assay [11].

On to `C=C(C)[C@@H]1CC=C(C)CC1`, for which the outcome in assay [15], in assay [3], in assay [4], in assay [5], in assay [6] and in [7] was inactive. The call in assay [8], in assay [9], in [10] and in assay [11] was inactive.

For `CCCc1ccc(O)c(OC)c1`, the compound was called inactive in [3], in [5], in assay [6], in assay [7], in [8] and in [11]. The AC50 (usually the midpoint of the concentration-response curve, whichever way the signal moves) in assay [9] is 28.8 µM (active).

In the case of `COC(=O)c1ccccc1C`, the outcome in assay [2], in assay [4], in [5], in assay [6], in assay [7] and in assay [8] was inactive. Moreover, the compound was classed as inactive in assay [9], in assay [10] and in assay [11].

`CCOC(=O)c1ccccc1C`: the compound was called inactive in assay [15], in assay [3], in assay [4], in assay [5], in [6] and in assay [7]. Further, the compound was classed as inactive in assay [8], in assay [14], in assay [9], in [10] and in assay [11].

Consider `COc1nccnc1CC(C)C`, for which the outcome in assay [15], in [5], in [6], in assay [7], in assay [8] and in assay [14] was inactive. In addition, the compound was called inactive in assay [9] and in [11].

Consider `CCCCCCCCCC[N+](C)(CCCCCCCCCC)CCC[Si](OC)(OC)OC`, for which the outcome in assay [15], in [2], in [4], in [6], in assay [7] and in assay [14] was inactive. The call in [10] was inactive. Moreover, the AC50 in assay [5] was 15.9 µM (active); in assay [8], 14.6 µM (active); in assay [9], 16 µM (active).

On to `C=CC(=O)NC(C)(C)C`, for which the compound was classed as inactive in [15], in assay [2], in [5], in assay [6], in assay [7] and in assay [8]. In addition, the result in assay [14], in [10], in [16] and in assay [17] was inactive. Besides, the AC50 in assay [9] is 28 µM (active).

On to `CC1=NN(c2ccc(S(=O)(=O)O)cc2)C(=O)C1N=Nc1ccccc1` (stereo not given), for which the call in assay [15], in assay [3], in assay [13], in assay [4], in assay [5] and in [6] was inactive. Besides, the result in assay [7], in assay [8], in assay [14], in assay [9] and in [11] was inactive.
